# Screening data deposited in PubChem BioAssay by National Center for Advancing Translational Sciences (NCATS).
# This is a sample that favours compounds with a hit; in the whole collection about 1.5% have one here.
# TrxR1 substrate: rat thioredoxin reductase 1 substrate activity; purified TrxR1 substrate turnover, NADPH consumption readout; Potency, µM (titrated, usually from 114 µM), for inactives: at the top dose activity change, negative = substrate turnover; hit rate 0.01% among 390,000; AID 588456; also: potency is read from the fitted curve at half-maximal effect; nearly all actives have a fitted effect of over 50% in size
#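 Rat TrxR1, dispensed at 90 nM, was prereduced with 400 uM NADPH (final) for 5 min at ~22 deg C, then incubated with compound 15 min before 400 uM selenite. A first-read NADPH fluorescence drop versus no-compound background flagged substrates.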
# rTrxR1 inhibitor: rat TrxR1 inhibition. O89049. recombinant rTrxR1, NADPH fluorescence consumption, selenite substrate. Potency, µM (highest dose often 114 µM), for inactives: top-dose activity change, negative = inhibition, most hits filed as inhibitors. hit rate 1% among 390,000. AID 588453; also: potency is read from the fitted curve at half-maximal effect; nearly all actives have a fitted effect of over 65% in size
#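 Rat TrxR1 (90 nM in the dispensed reagent) was pre-reduced with 400 uM NADPH for 5 min at room temperature, then incubated with compound for 15 min. After 400 uM selenite was added, NADPH fluorescence (Ex 340/Em 450 nm) was followed for 8 min.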
# Eya2 phos inh: inhibitors of human Eya2 phosphatase activity | O00167 | recombinant Eya2, OMFP fluorescence dephosphorylation (OMFP is methylfluorescein phosphate) | Potency, µM (series often up to 76.9 µM), inactives show top-dose activity, negative = inhibition, usual class: inhibitors | hit rate 0.006% among 330,000 | AID 488837; also: potency is read from the fitted curve at half-maximal effect
#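 Eya2 (0.2 uM) preincubated 10 min at ambient with compound, then OMFP substrate added at 50 uM; 10 min reaction in 50 mM HEPES pH 7.5, 50 mM NaCl, 5 uM MgCl2, 0.05% BSA, 1 mM DTT. Fluorescence read at Ex 485/Em 525 nm.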
# Coupling enz: inhibits coupling enzyme system, counter-screen for aldolase hits. coupling enzyme system counterscreen, AmpLite Red fluorescence. activity change, negative = inhibition, % at 58.2 µM, hits read low. hit rate 0.67% among 290,000. AID 2472; in the data active = activity change below about -30%
#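 Activity here indicates interference with the coupling reaction, not aldolase inhibition. Compounds at 57.5 uM final met coupling enzymes for 10 min at RT; substrate and AmpLite Red detection followed, with a 525/598 nm fluorescence read after 20 min.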
# IDH1 R132H inh: blocks human mutant IDH1 R132H enzyme. O75874. IDH1-R132H enzyme, NADPH consumption, diaphorase/resazurin fluorescence. Potency, µM (titrated, usually from 76.6 µM), for the others: at the top dose activity change, negative = inhibition, hits mostly inhibitors. hit rate 0.093% among 390,000. AID 602179; also: potency is read from the fitted curve at half-maximal effect; nearly all actives have a fitted effect of over 65% in size
# Target sequence (O75874 whole entry R132H, stated change not applied): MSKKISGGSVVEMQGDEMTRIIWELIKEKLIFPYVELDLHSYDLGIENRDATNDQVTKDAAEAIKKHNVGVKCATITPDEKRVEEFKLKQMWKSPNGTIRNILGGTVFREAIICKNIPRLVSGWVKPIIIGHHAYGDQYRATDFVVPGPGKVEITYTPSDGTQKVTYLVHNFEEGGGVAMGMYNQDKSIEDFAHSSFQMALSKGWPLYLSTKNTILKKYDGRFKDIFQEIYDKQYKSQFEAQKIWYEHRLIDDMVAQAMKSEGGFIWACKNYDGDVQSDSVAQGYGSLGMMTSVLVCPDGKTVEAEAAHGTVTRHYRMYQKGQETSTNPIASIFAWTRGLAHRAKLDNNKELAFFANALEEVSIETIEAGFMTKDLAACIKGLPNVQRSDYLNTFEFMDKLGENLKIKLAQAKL
#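 IDH1-R132H (0.5 ug/mL dispensed) in pH 7.5 Tris buffer was preincubated 30 min with compound, then given a substrate mix of 0.016 mM NADPH and 2 mM alpha-KG for 80 min at room temperature; remaining NADPH was read by diaphorase/resazurin fluorescence.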
# An asterisk follows results filed as active; ? = inconclusive; / = not tested or not shown; [ ] = another dose, or the depositor's remark. Unless noted, calls follow the shape of the dose curve; as a rule, active = well fitted curve in the direction sought with a large enough effect; inconclusive = small, poorly fitted or top-dose-only effect, or another doubt; inactive = no such curve, though single readings can be large; an effect the other way counts as inactive or inconclusive. % is scaled to controls: 0 for no effect and ±100 for the full control effect.
SMILES,TrxR1 substrate,rTrxR1 inhibitor,Eya2 phos inh,Coupling enz,IDH1 R132H inh
COc1ccccc1N1C(=O)C=C(Sc2nc(C)cc(C)n2)C1=O,11%[11.4 µM],2.8µM*,9%,-3,4%
O=C1c2ccccc2C(=O)N1CCCCN(C(=O)c1ccco1)c1ccc(Cl)cc1,0%,-1%,-6%,-1,8%
CC(=O)Nc1cc([N+](=O)[O-])cc(NC(C)=O)c1NC(C)=O,-6%,2%,/,/,/
CCCC(=O)C1=C(N(C)c2ccccc2)CC(C)(C)CC1=O,-5%,1%,5%,-1,-13%
CC(C)CCNC(=O)Cn1c(SCc2cccc(F)c2)nc2ccncc21,5%[0.0914 µM],-5%,/,/,/
CCCOc1ccc(C(=O)CCN2CCN(C(=O)OCC)CC2)cc1,4%[57.1 µM],8.9µM*,7%,-1,0%
COc1cccc(Nc2ncc3nc(-c4ccccc4)c(=O)n(Cc4cccs4)c3n2)c1,/,/,/,4,/
O=C(O[C@@H]1Cc2c(O)cc(O)cc2OC1c1ccc(O)c(O)c1)c1cc(O)c(O)c(O)c1 (some centres undefined),/,/,/,-2,/
Cc1cc(C(Br)(Br)Br)nc2ccccc12,5%,3.2µM*,/,/,/
CCN1CCN(C2=NC(=O)/C(=C/c3ccc(C)o3)S2)CC1,9%[57.1 µM],-36%[57.1 µM],-1%,-34*,11%
Cc1[nH]c2ccccc2c1C(c1ccccn1)N1CCC(C(N)=O)CC1 (centres undefined),5%,1.6µM*,-11%,-4,9%
c1ccc2nccnc2c1,-4%,?,/,/,/
O=C(CN1CCN(S(=O)(=O)c2ccc(F)cc2)CC1)c1ccc(O)c(O)c1,-11%[57.1 µM],-66%,-8%,-6,12%
O=C(NCCc1ccccc1)c1ccc2nc(-c3ccco3)c(-c3ccco3)nc2c1,-1%,3.2µM*,0%,-37*,-3%
C#CC(=O)N(c1ccc(OC)c(OC)c1)C(C(=O)NC1CCCC1)c1cccs1 (centres undefined),1%,3.2µM*,-6%,-1,3%
CC[C@H](C)[C@H](NC(=O)CNC(=O)[C@H](CCCNC(=N)N)NC(=O)[C@H](CO)NC(=O)[C@H](C)NC(=O)[C@H](Cc1ccc(O)cc1)NC(=O)[C@H](Cc1c[nH]c2ccccc12)NC(=O)[C@H](C)NC(=O)[C@@H]1CCCN1C(=O)[C@H](CC(N)=O)NC(=O)[C@@H](NC(=O)[C@H](CC(=O)O)NC(=O)[C@@H]1CCCN1C(=O)[C@@H](N)[C@@H](C)O)[C@@H](C)CC)C(=O)N[C@@H](CCCNC(=N)N)C(=O)N1CCC[C@H]1C(=O)N[C@H](C(=O)NCC(=O)N[C@@H](CCCNC(=N)N)C(=O)N[C@@H](Cc1ccccc1)C(N)=O)C(C)C,/,/,/,7,/
O=C(c1cccs1)N(Cc1ccco1)c1ccc(O)cc1,-8%,-17%,/,/,/
COc1ccc(SCC(CC(C)C)N2CCN(C)CCC2=O)cc1 (centres undefined),-4%,-1%,/,3,/
CCOC(=O)c1c(NC(=O)CN(CC)CC)sc2c1CCN(C(=O)OCC)C2,-2%,-16%,-4%,-4,-16%
CCCc1cc(CN2CCOCC2)c(O)c(CN2CCOCC2)c1O,2%[11.4 µM],1.6µM*,/,/,3%
O=C(c1ccccc1)C(CCC(CN1CCOCC1)C(=O)c1ccccc1)CN1CCOCC1 (centres undefined),-3%,?,-11%,-1,-2%
CCCCN1C(=O)CC(Sc2ccccc2C(=O)O)C1=O (centres undefined),-3%,16µM*,-6%,3,6%
CCOc1ccc2[nH]c(=O)c(CN(Cc3ccco3)Cc3nnnn3Cc3ccccc3)cc2c1,23%,14µM*,-11%,3,5%
N#CCCCN1C(=O)C(=C(C#N)C#N)c2ccccc21,-4%,13µM*,8%,-35*,?
CSCCC(NC(C)=O)C(=O)Oc1ccc2c3c(c(=O)oc2c1)CCCC3 (centres undefined),583%,50µM*,-1%,0,8%
SMILES,TrxR1 substrate,rTrxR1 inhibitor,Eya2 phos inh,Coupling enz,IDH1 R132H inh
CCn1nc(C)cc1-c1nnc(Sc2ncc([N+](=O)[O-])s2)n1C,-10%,0.35µM*,4%,-2,-3%
CO[C@]12C(COC(N)=O)C3=C(C(=O)C(C)=C(N)C3=O)N1CC1NC12 (some centres undefined),/,/,/,-40*,/
CN(C)c1ccc(N2C(=O)CC(Sc3ccccc3C(=O)O)C2=O)cc1 (centres undefined),-9%,79µM*,2%,9,8%
CC(O)CCCCCCC/C=C/C=C/C(N)=O (centres undefined),/,/,/,2,/
COC(=O)c1ccc(OC(=O)c2ccccn2)cc1,0%[57.1 µM],9%[57.1 µM],13%,2,-3%
C=C(NNC(C)=O)c1ccc(O)cc1,43%,-6%,/,/,/
COc1ccc(CNCCc2ccc([N+](=O)[O-])cc2)c(OC)c1OC,-6%,-4%,-9%,0,-6%
C/C(Cn1nnc([N+](=O)[O-])n1)=N\NC(=O)c1ccc(O)cc1O,3%[57.1 µM],-4%[57.1 µM],-14%,-36*,18%
Oc1ccc(C[C@H]2CNC(=S)N2CC2CCCN2C[C@H](Cc2ccc(O)cc2)N2C[C@H](Cc3ccccc3)N(CCc3ccccc3)C2=S)cc1 (some centres undefined),8%,35%,/,/,-7%
COC(=O)CCC(=O)OC1(C)C(=O)C=C2C=C(C3CC3)N(Cc3ccc4c(c3)OCO4)C=C2C1=O (centres undefined),-7%,-12%,8%,-39*,18%
COc1ccc(NC(=O)C2C3C=CC(C3)C2C(=O)O)cc1 (centres undefined),0%,24%,?,0,3%
Cc1noc(C)c1-c1ccc2ncnc(NCc3ccco3)c2c1,/,/,/,-1,/
Cc1[nH]c2ccccc2c1C(C#N)(C#N)C1C(=O)c2ccccc2C1=O,-1%,-16%,1%,-36*,37%
